# Results published in PubChem BioAssay (EPA / NIEHS).
# Records with an inconclusive call do not appear. Calls of active or inactive are those of the source. Rule for the calls: active = hit-call score of the fitted dose curve at least 0.9, where 1 is the maximum; inconclusive = response in the unintended direction; inactive = score below 0.9.
# Target: human Protein Tyrosine Phosphatase Receptor Type C (PTPRC), PTPRC (gene 5788) (UniProt P08575)
# Test: NVS_ENZ_hPTPRC: NovaScreen (NVS) Enzymatic Assay for human Protein Tyrosine Phosphatase Receptor Type C (PTPRC) (AID 2283212)
# Method: NVS_ENZ_hPTPRC is a biochemical, single-readout assay that uses extracted gene-proteins from yeast cells in a cell-free assay. Measurements were taken 1 hour after chemical dosing in a 96-well plate.NVS_ENZ_hPTPRC is one of one assay component(s) measured or calculated from the NVS_ENZ_hPTPRC assay. It is designed to make measurements of enzyme activity, a form of enzyme reporter, as detected with absorbance signals by Colorimetric technology.Data from the assay component NVS_ENZ_hPTPRC was analyzed into 1 assay endpoint. This assay endpoint, NVS_ENZ_hPTPRC, was analyzed in the positive analysis fitting direction relative to DMSO as the negative control and baseline of activity. Using a type of enzyme reporter, loss-of-signal activity can be used to understand changes in the enzymatic activity as they relate to the gene PTPRC. Furthermore, this assay endpoint can be referred to as a primary readout, because this assay has produced multiple assay endpoints where this one serves a enzymatic activity function. To generalize the intended target to other relatable targets, this assay endpoint is annotated to the phosphatase intended target family, where the subfamily is receptor tyrosine phosphatase.
# Binding assays used specific radioligands (tritiated, iodinated) with non-radioactive competitive displacement ligands in agonist or antagonist protocols (as indicated) and various reference compounds and inhibitors to titrate specific binding to receptors and transporters. Most enzyme assays (CYPs, kinases, phosphatases, proteases, HDACs) used recombinant protein and specific substrates (fluorescence mostly, some colorimetric and radioactive) and inhibitors, followed by a biochemical separation of substrate and product. All assays for the biochemical HTS were initially run in duplicate at a single concentration (10 uM for CYP450 assays and 25 uM for all others). Assay-chemical combinations meeting a pre-defined threshold (e.g., 30% inhibition and other criteria defined below) were then run in singleton concentration-response format with maximum concentration of 20 uM for CYPs and 50 uM for all others. Each assay was run with positive and negative controls, and concurrent controls on every plate. The follow-up (secondary) screen tested active chemical-pairs in concentration series, as well as a few additional assays not tested in the primary screen, some selected negative inactives, and several cases re-run in the concentration series for confirmatory purposes.
# Chain of human Protein Tyrosine Phosphatase Receptor Type C (PTPRC), PTPRC (gene 5788) (P08575 whole entry, looked up): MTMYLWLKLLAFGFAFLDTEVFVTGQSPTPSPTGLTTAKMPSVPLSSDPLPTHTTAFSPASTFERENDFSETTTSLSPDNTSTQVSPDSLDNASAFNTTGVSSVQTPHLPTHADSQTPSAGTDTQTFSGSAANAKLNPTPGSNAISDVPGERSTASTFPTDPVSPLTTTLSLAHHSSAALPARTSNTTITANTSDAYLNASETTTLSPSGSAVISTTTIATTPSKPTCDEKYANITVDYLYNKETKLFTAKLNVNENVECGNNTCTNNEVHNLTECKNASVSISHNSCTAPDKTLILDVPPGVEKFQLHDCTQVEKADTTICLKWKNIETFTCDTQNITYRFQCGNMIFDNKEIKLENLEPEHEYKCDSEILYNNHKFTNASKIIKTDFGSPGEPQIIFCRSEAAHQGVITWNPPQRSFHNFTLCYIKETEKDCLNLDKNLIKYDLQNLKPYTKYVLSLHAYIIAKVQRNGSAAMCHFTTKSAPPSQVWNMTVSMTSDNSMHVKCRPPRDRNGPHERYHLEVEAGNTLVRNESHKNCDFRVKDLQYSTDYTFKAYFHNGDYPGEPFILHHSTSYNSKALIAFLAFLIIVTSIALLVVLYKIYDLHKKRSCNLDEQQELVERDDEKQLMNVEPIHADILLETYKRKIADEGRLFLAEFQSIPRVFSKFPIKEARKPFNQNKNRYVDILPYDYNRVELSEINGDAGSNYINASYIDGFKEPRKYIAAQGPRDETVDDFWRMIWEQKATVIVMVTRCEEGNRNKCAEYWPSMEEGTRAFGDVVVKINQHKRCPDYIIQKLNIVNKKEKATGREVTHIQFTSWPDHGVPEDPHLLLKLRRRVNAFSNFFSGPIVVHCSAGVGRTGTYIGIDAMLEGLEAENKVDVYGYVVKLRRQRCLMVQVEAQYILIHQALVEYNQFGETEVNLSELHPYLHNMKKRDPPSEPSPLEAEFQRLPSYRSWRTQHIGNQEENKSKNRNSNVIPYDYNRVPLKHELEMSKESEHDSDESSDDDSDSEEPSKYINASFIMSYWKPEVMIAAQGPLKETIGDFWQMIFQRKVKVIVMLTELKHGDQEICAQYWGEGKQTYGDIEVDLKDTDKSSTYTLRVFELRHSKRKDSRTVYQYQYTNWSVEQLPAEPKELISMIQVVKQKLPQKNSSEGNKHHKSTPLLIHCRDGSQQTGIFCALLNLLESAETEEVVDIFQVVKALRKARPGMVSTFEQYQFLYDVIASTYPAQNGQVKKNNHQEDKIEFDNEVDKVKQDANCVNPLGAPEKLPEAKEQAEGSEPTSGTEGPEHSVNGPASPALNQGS
SMILES,outcome,AC50
CN(C)C(=O)Nc1ccc(Cl)cc1,inactive,
COC(=O)c1ccccc1N,inactive,
Cc1cccc(N)c1N,,15.8 µM (active)
[O-][Cl+]O,inactive,
ClCCOCCCl,inactive,
Nc1ccc(Cl)cc1N,,16.2 µM (active)
CC(C)(C)C(O)(CCc1ccc(Cl)cc1)Cn1cncn1 (stereo unspecified),inactive,
C[C@]12C=CC3=C4CCC(=O)C=C4CC[C@H]3[C@@H]1CC[C@@H]2O,,9.63 µM (active)
CN(C)[C@@H]1C(=O)C(C(N)=O)=C(O)[C@@]2(O)C(=O)C3=C(O)c4c(O)cccc4[C@@](C)(O)[C@H]3C[C@@H]12,,15.6 µM (active)
O=[N+]([O-])c1ccc(Oc2ccc(Cl)cc2Cl)cc1,inactive,
c1ccc(NNc2ccccc2)cc1,,18.2 µM (active)
